A short description of assay [1]: qHTS assay to identify small molecule antagonists of the thyroid receptor (TR) signaling pathway - cell viability counter screen (AID 743064). Also: nearly all actives have a fitted effect of over 50% in size. Also: potency is read from the fitted curve at half-maximal effect. The gist of the method: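 Rat GH3 pituitary tumor cells stably expressing two TR response elements driving luciferase were plated, rested 4 h, then dosed with library compounds and T3 (1 nM final). After 23.5 h at 37 °C, CellTiter-Fluor was added for 30 min and fluorescence recorded.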
(In general: qHTS replaces the single test concentration by a dilution series.)

In assay [2] the test system is thyroid hormone receptor (rat, GH3 cells). The assay can be described thus: qHTS assay to identify small molecule agonists of the thyroid receptor (TR) signaling pathway (AID 743066; calls by dose curve).
Assay [3] has as its target Estrogen receptor (Homo sapiens) (UniProt P03372). The assay can be described thus: qHTS assay to identify small molecule antagonists of the estrogen receptor alpha (ER-alpha) signaling pathway (AID 743069; active = well fitted curve in the direction sought with a large enough effect in the signal ratio in the repeat runs, not every such curve was filed as active; the % refers to the signal ratio). In a few lines:
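HEK293 cells stably carrying an ER-alpha-UAS-bla beta-lactamase reporter were pre-cultured overnight in 2% charcoal-stripped FBS medium. Test compounds in DMSO were added together with 17beta-estradiol for 18 hr at 37C. Read-out was fluorescence after 2 hr with LiveBLAzer B/G FRET substrate at room temperature.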

A short description of assay [4]: qHTS assay to identify small molecule antagonists of the estrogen receptor alpha (ER-alpha) signaling pathway - cell viability counter screen (AID 743074; calls by dose curve; also: nearly all actives have a fitted effect of over 45% in size).
For assay [5], the target named is Estrogen receptor (Homo sapiens) (UniProt P03372). The assay can be described thus: qHTS assay to identify small molecule agonists of the estrogen receptor alpha (ER-alpha) signaling pathway (AID 743075; calls by dose curve).
Assay [6] shares this target. The assay can be described thus: qHTS assay to identify small molecule agonists of the estrogen receptor alpha (ER-alpha) signaling pathway using the BG1 cell line (AID 743079). Also: nearly all actives have a fitted effect of over 20% in size. Also: potency is read from the fitted curve at half-maximal effect.
Assay [7] is described as follows: qHTS assay to identify small molecule antagonists of the estrogen receptor alpha (ER-alpha) signaling pathway using the BG1 cell line - cell viability counter screen (AID 743081).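 Also: compound given together with 17beta-estradiol as the ER stimulus; series mostly up to about 70 µM; nearly all actives have a fitted effect of over 45% in size.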
The target of assay [8] is Aromatase (Homo sapiens) (UniProt P11511). The assay can be described thus: qHTS assay to identify aromatase inhibitors (AID 743083). Also: series mostly up to about 70 µM; nearly all actives have a fitted effect of over 55% in size.
Assay [9] in a line: qHTS assay to identify aromatase inhibitors - cell viability counter screen (AID 743084).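 Also: cells stimulated with testosterone during compound exposure; nearly all actives have a fitted effect of over 55% in size.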
Assay [10] concerns the target Aryl hydrocarbon receptor (Homo sapiens) (UniProt P35869). The assay can be described thus: qHTS assay to identify small molecule that activate the aryl hydrocarbon receptor (AhR) signaling pathway (AID 743085).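 Also: HG2L7.5c1 human HepG2 liver cells with stably integrated DRE-driven firefly reporter; series mostly up to about 70 µM; nearly all actives have a fitted effect of over 15% in size.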 The gist of the method: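 Compounds were tested in HepG2 hepatocellular carcinoma cells harbouring a stably integrated luciferase gene under control of 20 DREs. Increased reporter signal after 24 h treatment at 37C was taken as AhR activation.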

Assay [11] can be described thus: qHTS assay to identify small molecule that activate the aryl hydrocarbon receptor (AhR) signaling pathway - cell viability counter screen (AID 743086).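 Also: HepG2 liver cells carrying the AhR DRE luciferase reporter; series mostly up to about 70 µM; nearly all actives have a fitted effect of over 45% in size.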 In a few lines: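 HepG2-AhR-luc (HG2L7.5c1) cells, 4000/well, were preincubated 5 h at 37C, exposed to compound in qHTS format for 24 hr at 37C, then given CellTiter-Fluor for 30 min; viability was read as fluorescence in the reporter wells.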

Assay [12] can be described thus: qHTS assay to identify small molecule antagonists of the peroxisome proliferator-activated receptor gamma (PPARg) signaling pathway - cell viability counter screen (AID 743194). Also: nearly all actives have a fitted effect of over 55% in size. In a few lines:
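PPARg-UAS-bla HEK293H cells were plated, rested 5 h at 37 C, then treated with compounds plus rosiglitazone (50 nM final) for 17 h at 37 C; viability was then read by CellTiter-Glo luminescence after 30 min at room temperature.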

Assay [13] in a line: qHTS assay for small molecule agonists of the antioxidant response element (ARE) signaling pathway (AID 743202; active = well fitted activation curve with a large enough effect in the signal ratio in the repeat runs, not every such curve was filed as active; the % refers to the signal ratio). The gist of the method:
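Read-out: LiveBLAzer B/G FRET substrate fluorescence after 2 h at room temperature, following 16 h compound treatment at 37 C of HepG2 cells carrying an ARE-driven beta-lactamase reporter.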

Assay [14] can be described thus: qHTS assay for small molecule agonists of the antioxidant response element (ARE) signaling pathway - cell viability counter screen (AID 743203; calls by dose curve; also: nearly all actives have a fitted effect of over 55% in size). The gist of the method: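 ARE-bla HepG2 cells were plated, rested 5 h at 37C/5% CO2, then exposed to compounds in DMSO for 16 h. Viability was read as CellTiter-Glo luminescence after 30 min at room temperature, in the same wells as the ARE screen.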

The nature of assay [15]: qHTS assay for small molecule activators of the heat shock response signaling pathway - cell viability counter screen (AID 743209). Also: nearly all actives have a fitted effect of over 50% in size. The gist of the method:
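HSE-bla HeLa cells plated overnight, then exposed to Tox21 compounds (23 nL in DMSO) for 5 h at 37 C. After the bla reporter read, CellTiter-Glo was added in the same wells and luminescence read after 30 min at room temperature.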

Assay [16] can be described thus: qHTS assay to identify small molecule antagonists of the estrogen receptor alpha (ER-alpha) signaling pathway using the BG1 cell line (AID 743080; calls by dose curve;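 also: BG1 cells stimulated with 17beta-estradiol alongside compound; series mostly up to about 70 µM; nearly all actives have a fitted effect of over 25% in size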). The gist of the method: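 Endogenous full-length ER-alpha in BG1-Luc-4E2 cells drives a stably integrated 4×ERE luciferase gene; compounds were tested against 17beta-estradiol over 21.5 h, with luminescence and multiplexed viability fluorescence recorded.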

In assay [17] the target is Peroxisome proliferator-activated receptor gamma (Homo sapiens) (UniProt P37231). The assay can be described thus: qHTS assay to identify small molecule agonists of the peroxisome proliferator-activated receptor gamma (PPARg) signaling pathway (AID 743094; active = well fitted activation curve with a large enough effect in the signal ratio in the repeat runs, not every such curve was filed as active; the % refers to the signal ratio). The gist of the method: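 GeneBLAzer PPARg UAS-bla HEK293H cells were plated, rested 5 h, then exposed to compounds for 17 h at 37C. Beta-lactamase activity was read by LiveBLAzer B/G FRET substrate fluorescence after 1 h at room temperature.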

A short description of assay [18]: qHTS assay for small molecule activators of the heat shock response signaling pathway (AID 743210; active = well fitted activation curve with a large enough effect in the signal ratio in the repeat runs, with a control signal flat, not every such curve was filed as active; the % refers to the signal ratio; also: series mostly up to about 63 µM). The gist of the method: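 HSE-bla HeLa cells (beta-lactamase reporter under heat shock response elements) were exposed to compounds for 5 h at 37 C, then loaded with LiveBLAzer B/G FRET substrate for 2.5 h at room temperature before fluorescence reading.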
In assay [19] the target is Peroxisome proliferator-activated receptor gamma (Homo sapiens) (UniProt P37231). As to the kind of experiment: qHTS assay to identify small molecule antagonists of the peroxisome proliferator-activated receptor gamma (PPARg) signaling pathway (AID 743191; calls by dose curve; also: series mostly up to about 63 µM; nearly all actives have a fitted effect of over 30% in size). In a few lines:
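GeneBLAzer PPARg UAS-bla HEK293H cells carrying a UAS-driven beta-lactamase reporter were plated at 3000 cells/well, preincubated 5 h at 37C, then given compound for 17 h at 37C; LiveBLAzer B/G FRET substrate was read after 1 h at room temperature.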

“And” between values parts separate entries of the source, which are not always exact repeats. Identical values can stand only once. Inconclusive results are not listed. More than one record can exist for a structure, and the calls need not agree. The source made the active and inactive calls. Unless noted, calls follow the shape of the dose curve; as a rule, active = well fitted curve in the direction sought with a large enough effect in the repeat runs; inconclusive = weak or mixed curves; inactive = no such curve, though single readings can be large; an effect the other way counts as inactive or inconclusive.
% is scaled to controls: 0 for no effect and ±100 for the full control effect.

Aromatase (Homo sapiens), sequence (P11511 whole entry, looked up): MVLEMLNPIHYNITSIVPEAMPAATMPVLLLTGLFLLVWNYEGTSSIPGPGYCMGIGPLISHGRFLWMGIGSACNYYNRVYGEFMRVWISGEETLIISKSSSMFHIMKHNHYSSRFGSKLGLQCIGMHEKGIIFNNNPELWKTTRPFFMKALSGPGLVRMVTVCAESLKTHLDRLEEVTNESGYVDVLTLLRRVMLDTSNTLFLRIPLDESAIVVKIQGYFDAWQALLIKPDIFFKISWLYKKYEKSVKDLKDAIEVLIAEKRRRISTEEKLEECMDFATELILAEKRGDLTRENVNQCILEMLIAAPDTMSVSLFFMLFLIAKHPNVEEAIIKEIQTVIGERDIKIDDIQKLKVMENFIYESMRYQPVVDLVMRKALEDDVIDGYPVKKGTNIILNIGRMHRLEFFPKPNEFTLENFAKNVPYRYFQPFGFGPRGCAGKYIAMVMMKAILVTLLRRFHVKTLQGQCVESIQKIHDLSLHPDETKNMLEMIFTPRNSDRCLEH
Aryl hydrocarbon receptor (Homo sapiens), sequence (P35869 whole entry, looked up): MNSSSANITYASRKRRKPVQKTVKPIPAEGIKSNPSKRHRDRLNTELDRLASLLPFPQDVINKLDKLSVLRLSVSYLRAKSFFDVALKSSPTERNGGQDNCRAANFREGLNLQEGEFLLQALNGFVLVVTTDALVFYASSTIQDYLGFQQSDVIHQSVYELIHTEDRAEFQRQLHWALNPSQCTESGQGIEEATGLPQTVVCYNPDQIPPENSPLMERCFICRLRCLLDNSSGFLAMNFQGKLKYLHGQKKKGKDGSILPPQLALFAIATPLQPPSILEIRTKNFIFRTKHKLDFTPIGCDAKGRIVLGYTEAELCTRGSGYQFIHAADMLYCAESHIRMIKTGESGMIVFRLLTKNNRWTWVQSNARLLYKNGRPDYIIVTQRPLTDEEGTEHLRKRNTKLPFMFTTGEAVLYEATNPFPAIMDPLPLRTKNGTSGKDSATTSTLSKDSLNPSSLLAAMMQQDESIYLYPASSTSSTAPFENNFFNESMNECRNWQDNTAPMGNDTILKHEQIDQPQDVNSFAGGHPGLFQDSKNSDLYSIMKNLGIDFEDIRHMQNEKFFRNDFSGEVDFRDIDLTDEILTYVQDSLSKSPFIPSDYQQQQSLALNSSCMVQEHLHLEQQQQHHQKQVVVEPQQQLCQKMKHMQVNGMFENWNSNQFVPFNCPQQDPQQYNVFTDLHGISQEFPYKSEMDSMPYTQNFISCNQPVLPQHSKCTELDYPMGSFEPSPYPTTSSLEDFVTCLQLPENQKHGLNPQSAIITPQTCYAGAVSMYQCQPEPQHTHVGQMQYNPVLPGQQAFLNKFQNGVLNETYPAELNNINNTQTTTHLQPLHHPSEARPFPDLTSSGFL
Estrogen receptor (Homo sapiens), sequence (P03372 whole entry, looked up): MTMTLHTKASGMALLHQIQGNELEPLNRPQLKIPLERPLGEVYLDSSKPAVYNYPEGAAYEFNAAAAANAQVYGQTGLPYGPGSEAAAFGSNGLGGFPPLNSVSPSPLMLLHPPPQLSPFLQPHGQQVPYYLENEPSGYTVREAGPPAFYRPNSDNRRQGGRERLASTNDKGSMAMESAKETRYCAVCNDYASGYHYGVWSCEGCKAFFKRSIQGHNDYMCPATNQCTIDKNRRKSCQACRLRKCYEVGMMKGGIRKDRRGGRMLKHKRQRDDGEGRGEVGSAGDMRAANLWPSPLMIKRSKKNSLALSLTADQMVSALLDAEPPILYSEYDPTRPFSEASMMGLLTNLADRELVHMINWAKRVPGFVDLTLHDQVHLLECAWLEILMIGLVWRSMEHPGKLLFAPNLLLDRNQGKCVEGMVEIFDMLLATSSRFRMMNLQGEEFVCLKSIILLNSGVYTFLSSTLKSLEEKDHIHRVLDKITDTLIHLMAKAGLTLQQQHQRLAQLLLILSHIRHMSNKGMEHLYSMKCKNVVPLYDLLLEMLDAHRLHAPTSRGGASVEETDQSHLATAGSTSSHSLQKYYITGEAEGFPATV
Peroxisome proliferator-activated receptor gamma (Homo sapiens), sequence (P37231 whole entry, looked up): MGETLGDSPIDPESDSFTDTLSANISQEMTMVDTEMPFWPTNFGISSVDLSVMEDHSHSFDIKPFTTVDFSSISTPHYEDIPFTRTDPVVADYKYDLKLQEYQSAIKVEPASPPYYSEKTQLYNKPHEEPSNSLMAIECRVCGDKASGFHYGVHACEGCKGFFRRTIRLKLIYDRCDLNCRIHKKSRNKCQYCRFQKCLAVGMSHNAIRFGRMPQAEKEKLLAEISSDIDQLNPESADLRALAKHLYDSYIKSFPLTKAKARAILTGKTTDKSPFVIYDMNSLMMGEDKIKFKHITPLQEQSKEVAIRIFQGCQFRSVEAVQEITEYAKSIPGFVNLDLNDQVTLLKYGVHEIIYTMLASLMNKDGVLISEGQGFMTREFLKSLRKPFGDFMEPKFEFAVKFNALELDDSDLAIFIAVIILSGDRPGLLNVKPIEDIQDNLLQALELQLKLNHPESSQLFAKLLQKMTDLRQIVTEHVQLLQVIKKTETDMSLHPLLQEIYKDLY

As to `CC(C)(C)c1ccc(OCC2CO2)cc1` (stereo unspecified), the Potency entry in assay [1], in assay [2], in assay [3], in [5], in [7] and in assay [8] was “inactive” throughout. For the same compound, the Potency result in assay [9], in assay [10], in assay [11], in assay [12], in assay [13] and in assay [14] was “inactive” in each case. In assay [15], the Potency result was “inactive”. Moreover, in [4], the result was inactive. Further, in assay [6], the Potency is 39.4 µM (active).
As to `NC[C@H]1O[C@H](O[C@H]2[C@H](O)[C@@H](O[C@H]3O[C@H](CO)[C@@H](O)[C@H](N)[C@H]3O)[C@H](N)C[C@@H]2N)[C@H](O)[C@@H](O)[C@@H]1O`, the Potency result in assay [1] is “inactive and 1.89 µM (active)”. Also, the Potency entry in assay [2], in [16], in [7], in [8], in assay [9] and in [11] was “inactive” throughout. In assay [17], the Potency entry was “inactive”. Besides, the compound was called inactive in [4]. For the same compound, the activation is 0.116% [at 8.47 µM] (inactive) in [10] and 4.43% [at 8.36 µM] (inactive) in assay [13]. The activity change, negative = cytotoxicity in [12] is -17.2% [at 5.95 µM] (inactive); in assay [15] it was 5.37% [at 5.95 µM] (inactive). Also, the viability change, negative = cytotoxic in assay [14] is 7.86% [at 8.36 µM] (inactive).
Regarding `CCCc1ccccc1`, the Potency result in assay [1], in assay [2], in assay [3], in assay [5], in [6] and in [16] was “inactive” throughout. Also, the Potency result in assay [7], in assay [8], in [9], in [11], in assay [12] and in assay [14] was “inactive” in each case. Moreover, the Potency entry in [15] was “inactive”. In addition, the result in [4] and in assay [18] was inactive.
Take `N#CCCNCCC#N`: the Potency entry in assay [1], in assay [2], in assay [3], in assay [5], in [6] and in assay [16] was “inactive” each time. The Potency entry in assay [7], in assay [9], in assay [11], in assay [17], in [19] and in assay [12] was “inactive” in each case. In addition, the Potency entry in assay [13], in [14] and in assay [15] was “inactive” in each case. Moreover, the call in assay [4] and in assay [18] was inactive.
As for `COc1ccc(OC)c(OC)c1`, the Potency result in assay [1], in assay [2], in assay [3], in assay [5], in assay [16] and in [7] was “inactive” in each case. In addition, the Potency entry in assay [8], in assay [9], in assay [11], in [17], in assay [19] and in assay [12] was “inactive” each time. Further, the Potency entry in [14] and in [15] was “inactive” in each case. For the same compound, the outcome in assay [4] was inactive.
`Cl/C(=C\n1cncn1)c1ccc(Cl)cc1Cl`: the Potency result in [1], in assay [2], in assay [7], in assay [9], in [10] and in assay [11] was “inactive” each time. Further, the Potency result in assay [17], in assay [12], in assay [14] and in assay [15] was “inactive” throughout. The compound was called inactive in [4] and in assay [18].
Turning to `O=C(C(=O)c1ccc(Br)cc1)c1ccc(Br)cc1`, the Potency entry in assay [1], in assay [2], in assay [3], in assay [5], in [6] and in [16] was “inactive” each time. Further, the Potency result in [7], in assay [8], in assay [9], in [10], in assay [11] and in [17] was “inactive” throughout. The Potency entry in assay [12], in assay [13] and in assay [14] was “inactive” throughout. The outcome in assay [4] and in [18] was inactive.
`CCCCOCCOCCOCCOCCO`: the Potency result in assay [1], in [2], in [3], in assay [5], in [16] and in assay [7] was “inactive” each time. Further, the Potency result in assay [8], in [9], in assay [10], in assay [11], in assay [17] and in [12] was “inactive” throughout. In addition, the Potency entry in assay [13] and in assay [14] was “inactive” in each case. Also, the outcome in [4] and in assay [18] was inactive.

The record behind these values is PubChem BioAssay (Tox21).
